Results taken from the supplement of paper PMC11732987, “Enantioselective OTUD7B fragment discovery through chemoproteomics screening and high-throughput optimisation” (Communications Chemistry, 2025).

Experiments:
Test in all cases: log2 ratio of Biotin-Ahx-Ub-VS probe labelling (fragment/DMSO); higher = less target engagement (more negative = stronger competition), active = hit call of the paper (q ≤ 0.05, log2 ratio ≤ -1)
Settings in all cases: compound concentration: 200 uM; treatment time: 3 h
USP19 = molecular target: T1, USP19 (UniProt O94966)
T1 sequence (whole entry): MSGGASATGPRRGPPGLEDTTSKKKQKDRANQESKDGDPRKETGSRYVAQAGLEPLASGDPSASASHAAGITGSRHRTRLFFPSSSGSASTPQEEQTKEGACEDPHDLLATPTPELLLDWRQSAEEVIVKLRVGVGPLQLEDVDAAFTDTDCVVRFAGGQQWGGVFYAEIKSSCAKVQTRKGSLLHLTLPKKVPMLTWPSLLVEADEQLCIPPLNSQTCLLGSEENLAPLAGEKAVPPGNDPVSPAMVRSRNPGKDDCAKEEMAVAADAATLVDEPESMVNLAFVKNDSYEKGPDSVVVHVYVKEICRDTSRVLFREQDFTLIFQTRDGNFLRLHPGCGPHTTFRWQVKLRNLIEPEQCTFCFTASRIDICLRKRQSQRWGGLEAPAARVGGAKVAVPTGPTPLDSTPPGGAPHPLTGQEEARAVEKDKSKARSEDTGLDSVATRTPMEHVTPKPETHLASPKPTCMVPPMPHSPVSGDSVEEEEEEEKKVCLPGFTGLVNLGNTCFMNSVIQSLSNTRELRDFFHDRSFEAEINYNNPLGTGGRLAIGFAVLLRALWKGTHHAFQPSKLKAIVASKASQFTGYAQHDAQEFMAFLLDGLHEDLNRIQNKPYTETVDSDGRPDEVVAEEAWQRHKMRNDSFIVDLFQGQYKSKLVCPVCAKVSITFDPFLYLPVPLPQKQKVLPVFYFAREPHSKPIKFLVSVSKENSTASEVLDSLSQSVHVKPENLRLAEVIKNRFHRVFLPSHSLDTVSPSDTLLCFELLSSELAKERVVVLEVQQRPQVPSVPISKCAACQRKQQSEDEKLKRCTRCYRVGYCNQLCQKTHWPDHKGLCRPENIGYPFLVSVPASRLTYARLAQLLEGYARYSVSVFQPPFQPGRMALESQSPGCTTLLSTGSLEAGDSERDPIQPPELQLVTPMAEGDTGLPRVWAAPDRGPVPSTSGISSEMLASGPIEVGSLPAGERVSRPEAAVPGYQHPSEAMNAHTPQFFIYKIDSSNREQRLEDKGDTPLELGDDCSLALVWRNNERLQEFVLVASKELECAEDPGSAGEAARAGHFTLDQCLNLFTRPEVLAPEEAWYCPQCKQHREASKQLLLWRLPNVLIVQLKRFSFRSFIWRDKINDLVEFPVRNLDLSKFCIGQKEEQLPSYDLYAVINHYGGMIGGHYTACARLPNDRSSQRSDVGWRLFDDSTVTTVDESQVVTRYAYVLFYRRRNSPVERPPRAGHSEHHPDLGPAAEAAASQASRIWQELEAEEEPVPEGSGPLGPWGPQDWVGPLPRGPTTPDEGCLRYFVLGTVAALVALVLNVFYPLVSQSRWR
Outline: (§1)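 Labelling with Biotin-Ahx-Ub-VS (0.5 µM final, 1 h) followed a 3 h triplicate treatment of HEK293T lysate (495 µg per sample, Tris/CHAPS/IGEPAL buffer with protease inhibitors) with fragment at 200 µM or vehicle. Labelled DUBs were NeutrAvidin-enriched, digested with LysC and trypsin, and run by diaPASEF LC-MS/MS. The values, average log2 fragment/vehicle ratios by unpaired t-test, come from global-median-normalised Spectronaut label-free quantities. Proteins with ≥2 unique peptides were used.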

USP24 = USP24 (UniProt Q9UPU5)
USP24, sequence (Q9UPU5 whole entry): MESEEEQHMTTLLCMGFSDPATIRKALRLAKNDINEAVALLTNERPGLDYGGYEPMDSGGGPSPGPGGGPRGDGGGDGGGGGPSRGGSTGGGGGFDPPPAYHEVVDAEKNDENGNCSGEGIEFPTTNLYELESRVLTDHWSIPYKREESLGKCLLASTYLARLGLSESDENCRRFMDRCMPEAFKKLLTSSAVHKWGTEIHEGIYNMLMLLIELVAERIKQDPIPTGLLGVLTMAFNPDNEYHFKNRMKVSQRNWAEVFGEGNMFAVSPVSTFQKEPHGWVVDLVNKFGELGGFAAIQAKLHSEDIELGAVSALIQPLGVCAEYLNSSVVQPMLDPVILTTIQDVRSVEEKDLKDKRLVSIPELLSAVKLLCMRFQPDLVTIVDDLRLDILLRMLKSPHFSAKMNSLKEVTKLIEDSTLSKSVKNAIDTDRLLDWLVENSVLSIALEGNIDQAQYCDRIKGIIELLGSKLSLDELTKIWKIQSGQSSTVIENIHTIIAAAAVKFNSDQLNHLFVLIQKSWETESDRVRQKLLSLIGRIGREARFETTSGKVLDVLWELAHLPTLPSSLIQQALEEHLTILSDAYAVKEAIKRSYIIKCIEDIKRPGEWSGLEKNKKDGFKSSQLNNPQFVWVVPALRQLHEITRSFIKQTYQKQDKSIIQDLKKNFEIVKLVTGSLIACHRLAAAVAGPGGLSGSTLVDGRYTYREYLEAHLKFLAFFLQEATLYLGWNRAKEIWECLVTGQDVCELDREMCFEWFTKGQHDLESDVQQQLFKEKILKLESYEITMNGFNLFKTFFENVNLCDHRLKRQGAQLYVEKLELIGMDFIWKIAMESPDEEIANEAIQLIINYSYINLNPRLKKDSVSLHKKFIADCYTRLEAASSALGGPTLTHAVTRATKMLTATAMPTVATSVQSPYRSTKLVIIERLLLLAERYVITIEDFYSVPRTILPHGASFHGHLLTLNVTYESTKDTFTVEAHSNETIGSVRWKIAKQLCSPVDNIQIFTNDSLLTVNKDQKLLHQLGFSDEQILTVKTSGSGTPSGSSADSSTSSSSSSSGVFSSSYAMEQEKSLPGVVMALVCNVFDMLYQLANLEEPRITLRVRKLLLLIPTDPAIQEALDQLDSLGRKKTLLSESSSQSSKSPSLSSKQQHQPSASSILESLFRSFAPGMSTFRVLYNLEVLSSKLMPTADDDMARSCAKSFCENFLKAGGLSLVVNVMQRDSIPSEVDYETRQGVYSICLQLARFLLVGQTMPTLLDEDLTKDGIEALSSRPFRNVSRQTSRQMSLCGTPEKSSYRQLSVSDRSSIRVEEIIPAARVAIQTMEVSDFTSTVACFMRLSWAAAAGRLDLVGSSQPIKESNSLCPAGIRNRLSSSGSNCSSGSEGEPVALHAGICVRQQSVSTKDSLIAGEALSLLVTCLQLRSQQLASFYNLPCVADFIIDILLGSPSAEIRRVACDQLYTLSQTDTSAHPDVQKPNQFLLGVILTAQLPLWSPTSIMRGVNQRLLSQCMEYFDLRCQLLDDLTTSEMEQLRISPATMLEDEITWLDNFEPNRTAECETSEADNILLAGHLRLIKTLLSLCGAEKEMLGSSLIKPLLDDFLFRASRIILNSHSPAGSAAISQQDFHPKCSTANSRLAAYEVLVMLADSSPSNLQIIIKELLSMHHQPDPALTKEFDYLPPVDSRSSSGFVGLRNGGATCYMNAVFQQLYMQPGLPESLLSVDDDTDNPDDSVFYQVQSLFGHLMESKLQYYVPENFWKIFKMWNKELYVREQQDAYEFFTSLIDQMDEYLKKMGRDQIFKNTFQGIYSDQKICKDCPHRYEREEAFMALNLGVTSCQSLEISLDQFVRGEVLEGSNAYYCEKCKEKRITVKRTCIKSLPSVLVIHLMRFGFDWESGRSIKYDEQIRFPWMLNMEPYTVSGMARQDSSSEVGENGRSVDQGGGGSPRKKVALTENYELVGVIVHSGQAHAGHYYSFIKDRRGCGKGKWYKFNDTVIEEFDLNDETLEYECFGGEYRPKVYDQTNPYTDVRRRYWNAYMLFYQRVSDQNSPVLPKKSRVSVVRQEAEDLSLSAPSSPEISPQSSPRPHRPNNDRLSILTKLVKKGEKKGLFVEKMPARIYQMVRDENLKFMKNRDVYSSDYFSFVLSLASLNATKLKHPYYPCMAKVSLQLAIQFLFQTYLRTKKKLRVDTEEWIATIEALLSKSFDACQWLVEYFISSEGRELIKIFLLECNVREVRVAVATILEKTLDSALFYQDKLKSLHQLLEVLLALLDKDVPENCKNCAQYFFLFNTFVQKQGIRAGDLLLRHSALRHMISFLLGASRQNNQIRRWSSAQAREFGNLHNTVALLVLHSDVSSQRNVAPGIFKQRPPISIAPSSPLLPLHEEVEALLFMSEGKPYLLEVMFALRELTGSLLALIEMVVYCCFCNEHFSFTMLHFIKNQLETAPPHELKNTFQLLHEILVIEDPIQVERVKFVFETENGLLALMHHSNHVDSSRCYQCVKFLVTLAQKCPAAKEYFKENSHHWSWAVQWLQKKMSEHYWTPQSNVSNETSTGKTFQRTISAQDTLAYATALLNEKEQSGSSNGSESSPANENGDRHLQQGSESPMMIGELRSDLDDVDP
Outline: as §1

USP25 = molecular target: T2, USP25 (UniProt Q9UHP3)
T2 sequence (whole entry): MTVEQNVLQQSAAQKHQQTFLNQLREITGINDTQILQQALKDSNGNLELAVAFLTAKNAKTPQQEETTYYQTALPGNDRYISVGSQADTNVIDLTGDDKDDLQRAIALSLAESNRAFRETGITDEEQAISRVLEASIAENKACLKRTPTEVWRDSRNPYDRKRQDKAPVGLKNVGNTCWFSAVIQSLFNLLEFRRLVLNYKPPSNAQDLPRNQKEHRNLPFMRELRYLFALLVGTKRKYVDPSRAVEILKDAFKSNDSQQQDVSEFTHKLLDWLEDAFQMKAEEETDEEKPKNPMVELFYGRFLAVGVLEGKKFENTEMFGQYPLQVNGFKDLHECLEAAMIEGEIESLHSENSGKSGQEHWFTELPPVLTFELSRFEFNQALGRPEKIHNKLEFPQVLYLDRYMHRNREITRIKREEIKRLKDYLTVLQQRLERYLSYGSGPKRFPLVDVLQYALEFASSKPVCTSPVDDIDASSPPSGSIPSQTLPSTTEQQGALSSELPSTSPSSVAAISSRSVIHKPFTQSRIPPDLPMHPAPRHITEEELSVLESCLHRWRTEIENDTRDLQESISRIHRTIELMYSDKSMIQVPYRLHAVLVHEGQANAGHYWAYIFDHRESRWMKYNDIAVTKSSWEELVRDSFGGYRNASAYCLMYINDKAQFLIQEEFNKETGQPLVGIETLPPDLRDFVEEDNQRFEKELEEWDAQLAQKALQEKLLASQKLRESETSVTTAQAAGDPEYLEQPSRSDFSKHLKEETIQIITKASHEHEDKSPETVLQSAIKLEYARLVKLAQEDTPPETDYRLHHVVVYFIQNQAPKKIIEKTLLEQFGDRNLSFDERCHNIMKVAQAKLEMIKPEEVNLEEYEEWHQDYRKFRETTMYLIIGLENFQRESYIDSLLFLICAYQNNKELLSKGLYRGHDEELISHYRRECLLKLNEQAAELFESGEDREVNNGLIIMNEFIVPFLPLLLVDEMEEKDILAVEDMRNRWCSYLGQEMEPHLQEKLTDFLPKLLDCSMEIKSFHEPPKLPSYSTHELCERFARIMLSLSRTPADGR
Outline: as §1

USP28 = molecular target: T3, USP28 (UniProt Q96RU2)
T3 sequence (whole entry): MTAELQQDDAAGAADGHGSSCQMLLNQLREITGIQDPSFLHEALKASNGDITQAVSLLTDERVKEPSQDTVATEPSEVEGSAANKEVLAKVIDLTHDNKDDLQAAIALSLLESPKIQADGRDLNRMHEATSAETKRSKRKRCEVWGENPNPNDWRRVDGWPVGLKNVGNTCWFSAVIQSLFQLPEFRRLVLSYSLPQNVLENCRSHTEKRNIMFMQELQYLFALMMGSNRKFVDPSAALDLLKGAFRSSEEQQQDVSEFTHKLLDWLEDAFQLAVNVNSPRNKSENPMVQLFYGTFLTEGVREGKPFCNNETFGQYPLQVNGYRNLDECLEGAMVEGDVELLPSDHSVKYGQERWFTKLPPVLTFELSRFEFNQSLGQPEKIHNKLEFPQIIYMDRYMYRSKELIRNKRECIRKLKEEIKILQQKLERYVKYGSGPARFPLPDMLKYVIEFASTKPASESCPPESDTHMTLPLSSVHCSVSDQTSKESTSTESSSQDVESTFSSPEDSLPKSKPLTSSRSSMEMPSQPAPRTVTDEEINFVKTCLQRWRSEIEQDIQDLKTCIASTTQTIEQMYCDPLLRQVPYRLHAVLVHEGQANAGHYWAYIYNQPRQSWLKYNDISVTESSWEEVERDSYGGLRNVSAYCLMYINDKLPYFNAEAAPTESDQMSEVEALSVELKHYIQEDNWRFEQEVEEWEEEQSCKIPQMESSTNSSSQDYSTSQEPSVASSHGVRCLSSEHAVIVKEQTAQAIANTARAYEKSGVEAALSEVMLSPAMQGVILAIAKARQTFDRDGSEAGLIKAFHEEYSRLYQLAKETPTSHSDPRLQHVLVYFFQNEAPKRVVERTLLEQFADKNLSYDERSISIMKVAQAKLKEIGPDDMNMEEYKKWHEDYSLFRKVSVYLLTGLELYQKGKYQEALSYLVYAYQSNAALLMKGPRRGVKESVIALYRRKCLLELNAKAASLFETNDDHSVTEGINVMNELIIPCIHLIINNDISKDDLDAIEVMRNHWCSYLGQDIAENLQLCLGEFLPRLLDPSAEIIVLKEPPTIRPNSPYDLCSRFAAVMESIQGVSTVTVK
Outline: as §1

Measured: log2 ratio of Biotin-Ahx-Ub-VS probe labelling

CC1(NC(=O)CCl)CCS(=O)(=O)C1 (centres undefined)
inactive: USP19 -0.59 | USP24 -0.659 | USP25 -0.695 | USP28 -0.835
